Experimental data published in PubChem BioAssay AID1159580 (chemical genetic matrix, 2015).
In all, about 5,500 compounds went through this assay and about 2,000 (36%) were called active. Inconclusive results (about 18%) are left out. No stated cut-off is given here; in the data, active means normalized growth mostly below about 0.91 (no sharp cut-off); inconclusive means no clear call, values can overlap the other calls; inactive means mostly above about 0.92. The list shows a part of the results.

Assay: chemical genetic growth profiling, strain panel (AID 1159580);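 further: tested at 20 µM; growth read once vehicle control cultures reached saturation at 30 °C; 1 = growth at the plate median or of vehicle wells; lower values mean less growth of the strain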
Details: S. cerevisiae deletion strains, growth OD

Measured: normalized growth

CC(=O)O[C@@H]1c2c(ccc3ccc(=O)oc23)OC(C)(C)[C@@H]1OC(=O)CC(C)C
active: locus YDR137W, strain rgp1, active compounds read low 0.796 | locus YDR392W, strain spt3, active compounds read low 0.591 | locus YLR262C, strain YPT6 (second series), active compounds read low 0.794 | locus YNL071W, strain lat1, active compounds read low 0.882
inactive: locus YAL021C, strain ccr4, active compounds read low 1.03 | locus YAL026C, strain drs2, active compounds read low 0.993 | locus YAL030W, strain snc1, active compounds read low 1 | locus YBL061C, strain skt5, active compounds read low 0.992 | locus YBR009C, strain hhf1, active compounds read low 1.05 | locus YBR021W, strain FUR4, active compounds read low 1.02 | locus YBR023C, strain chs3, active compounds read low 0.991 | locus YBR171W, strain sec66, active compounds read low 0.974 | locus YBR229C, strain ROT2, active compounds read low 0.993 | locus YBR231C, strain swc5, active compounds read low 1 | locus YBR279W, strain paf1, active compounds read low 1.02 | locus YCL011C, strain gbp2, active compounds read low 1.01 | locus YCL016C, strain dcc1, active compounds read low 1 | locus YCL029C, strain bik1, active compounds read low 1.03 | locus YCL061C, strain MRC1, active compounds read low 1 | locus YCL069W, strain vba3, active compounds read low 1.01 | locus YCR088W, strain abp1, active compounds read low 0.997 | locus YDL005C, strain med2, active compounds read low 0.995 | locus YDL035C, strain GPR1, active compounds read low 1.01 | locus YDL040C, strain nat1, active compounds read low 1.01 | locus YDL074C, strain BRE1, active compounds read low 1.01 | locus YDL101C, strain DUN1, active compounds read low 1 | locus YDL134C, strain PPH21, active compounds read low 0.977 | locus YDL185W, strain tfp1, active compounds read low 1.03 | locus YDL192W, strain arf1, active compounds read low 1 | locus YDR001C, strain nth1, active compounds read low 1.01 | locus YDR069C, strain doa4, active compounds read low 1 | locus YDR101C, strain arx1, active compounds read low 1.05 | locus YDR159W, strain sac3, active compounds read low 0.974 | locus YDR162C, strain NBP2, active compounds read low 0.976 | locus YDR195W, strain ref2 1.07 | locus YDR297W, strain sur2, active compounds read low 0.994 | locus YDR318W, strain mcm21, active compounds read low 0.978 | locus YDR334W, strain swr1, active compounds read low 1.01 | locus YDR335W, strain msn5, active compounds read low 1.02 | locus YDR388W, active compounds read low 1.01 | locus YDR502C, strain sam2, active compounds read low 1 | locus YEL003W, strain gim4, active compounds read low 1.02 | locus YEL037C, strain rad23, active compounds read low 1.01 | locus YEL061C, strain CIN8 (second series), active compounds read low 1.01 | locus YEL061C, strain CIN8, active compounds read low 0.978 | locus YER015W, strain faa2, active compounds read low 1.01 | locus YER016W, strain bim1, active compounds read low 0.995 | locus YER110C, active compounds read low 1.03 | locus YER111C, strain swi4, active compounds read low 1 | locus YER155C, strain BEM2 (second series), active compounds read low 0.972 | locus YER155C, strain BEM2, active compounds read low 1 | locus YER167W, strain BCK2, active compounds read low 1 | locus YFR010W, strain ubp6, active compounds read low 1.03 | locus YGL078C, strain dbp3, active compounds read low 1.02 | locus YGL086W, strain mad1, active compounds read low 1.03 | locus YGL167C, strain pmr1, active compounds read low 0.989 | locus YGL173C, strain kem1, active compounds read low 0.987 | locus YGL227W, strain vid30, active compounds read low 1 | locus YGL240W, strain doc1, active compounds read low 1.02 | locus YGL248W, strain PDE1, active compounds read low 0.994 | locus YGL253W, strain hxk2, active compounds read low 0.986 | locus YGR078C, strain PAC10, active compounds read low 1 | locus YGR135W, strain pre9, active compounds read low 1 | locus YGR252W, strain gcn5, active compounds read low 1 | locus YHR013C, strain ard1, active compounds read low 1.01 | locus YHR027C, strain rpn1, active compounds read low 0.999 | locus YHR030C, strain SLT2, active compounds read low 0.988 | locus YHR079C, strain IRE1 (second series), active compounds read low 1.01 | locus YHR094C, strain hxt1, active compounds read low 1.01 | locus YHR129C, strain ARP1, active compounds read low 0.993 | locus YHR142W, strain chs7, active compounds read low 0.99 | locus YHR200W, strain rpn10, active compounds read low 1.03 | locus YIL066C, strain RNR3, active compounds read low 0.982 | locus YIL073C, strain SPO22, active compounds read low 1.01 | locus YIL125W, strain kgd1, active compounds read low 1.02 | locus YIR030C, strain dcg1, active compounds read low 1 | locus YJL092W, strain hpr5, active compounds read low 0.998 | locus YJL095W, strain BCK1 (second series), active compounds read low 0.995 | locus YJL095W, strain BCK1, active compounds read low 0.94 | locus YJL115W, strain asf1, active compounds read low 1.01 | locus YJL129C, strain trk1, active compounds read low 0.918 | locus YJL134W, strain LCB3, active compounds read low 0.994 | locus YJL154C, strain vps35, active compounds read low 1.01 | locus YJL164C, strain tpk1, active compounds read low 1.02 | locus YJL166W, strain qcr8, active compounds read low 0.961 | locus YJL168C, strain set2, active compounds read low 1.02 | locus YJL187C, strain SWE1 (second series), active compounds read low 1 | locus YJL187C, strain SWE1, active compounds read low 0.996 | locus YJR043C, strain POL32, active compounds read low 1.03 | locus YKL009W, strain mrt4, active compounds read low 1.01 | locus YKL068W, active compounds read low 0.996 | locus YKL085W, strain MDH1 (second series), active compounds read low 0.988 | locus YKL085W, strain MDH1, active compounds read low 0.988 | locus YKL160W, strain elf1, active compounds read low 0.928 | locus YKL190W, strain CNB1, active compounds read low 0.989 | locus YKR001C, strain vps1, active compounds read low 1.01 | locus YKR026C, strain gcn3, active compounds read low 0.998 | locus YKR091W, strain srl3, active compounds read low 0.997 | locus YLL001W, strain dnm1, active compounds read low 0.957 | locus YLL026W, active compounds read low 1 | locus YLL041C, strain sdh2, active compounds read low 1 | locus YLR027C, strain aat2, active compounds read low 0.999 | locus YLR039C, strain RIC1, active compounds read low 0.921 | locus YLR058C, strain SHM2, active compounds read low 0.982 | locus YLR102C, strain apc9, active compounds read low 1.01 | locus YLR221C, strain rsa3, active compounds read low 0.979 | locus YLR258W, strain gsy2, active compounds read low 1.01 | locus YLR262C, strain YPT6, active compounds read low 0.889 | locus YLR268W, strain sec22, active compounds read low 1.03 | locus YLR320W, strain mms22, active compounds read low 0.918 | locus YLR330W, strain CHS5, active compounds read low 1 | locus YLR342W, strain FKS1 (second series), active compounds read low 1 | locus YLR342W, strain FKS1, active compounds read low 0.98 | locus YLR357W, strain rsc2, active compounds read low 1.07 | locus YLR370C, strain arc18, active compounds read low 1 | locus YLR371W, strain rom2, active compounds read low 1.02 | locus YLR384C, strain iki3, active compounds read low 1.01 | locus YLR418C, strain cdc73, active compounds read low 0.947 | locus YML016C, strain PPZ1, active compounds read low 0.992 | locus YML032C, strain rad52, active compounds read low 0.992 | locus YML120C, strain ndi1, active compounds read low 0.989 | locus YML124C, strain tub3, active compounds read low 1 | locus YMR058W, strain fet3, active compounds read low 1 | locus YMR078C, strain ctf18, active compounds read low 1 | locus YMR125W, strain sto1, active compounds read low 0.976 | locus YMR129W, active compounds read low 1 | locus YMR205C, strain PFK2, active compounds read low 0.878 | locus YMR223W, strain ubp8, active compounds read low 0.986 | locus YMR231W, strain pep5, active compounds read low 1 | locus YMR263W, strain SAP30, active compounds read low 0.996 | locus YMR307W, strain GAS1, active compounds read low 0.848 | locus YNL067W, strain RPL9B, active compounds read low 0.998 | locus YNL209W, strain ssb2, active compounds read low 1.01 | locus YNL233W, strain BNI4, active compounds read low 1.02 | locus YNL248C, strain rpa49, active compounds read low 0.952 | locus YNL250W, strain rad50, active compounds read low 1.02 | locus YNL271C, strain bni1, active compounds read low 0.999 | locus YNL298W, strain CLA4, active compounds read low 1.02 | locus YNL307C, strain MCK1, active compounds read low 1.01 | locus YNL322C, strain KRE1 (second series), active compounds read low 1.01 | locus YNL322C, strain KRE1, active compounds read low 0.995 | locus YNR049C, strain mso1, active compounds read low 1.01 | locus YNR052C, strain pop2, active compounds read low 1 | locus YOL012C, strain htz1 0.997 | locus YOL147C, strain pex11, active compounds read low 1 | locus YOR001W, strain rrp6, active compounds read low 1.03 | locus YOR061W, strain CKA2, active compounds read low 0.985 | locus YOR069W, strain VPS5, active compounds read low 0.992 | locus YOR070C, strain gyp1, active compounds read low 1 | locus YOR080W, strain dia2, active compounds read low 1.02 | locus YOR083W, strain WHI5, active compounds read low 0.949 | locus YOR106W, strain vam3, active compounds read low 0.968 | locus YOR136W, strain idh2, active compounds read low 1.03 | locus YOR144C, strain elg1, active compounds read low 1.01 | locus YOR184W, strain ser1, active compounds read low 0.921 | locus YOR265W, strain rbl2, active compounds read low 1.01 | locus YOR270C, strain vph1, active compounds read low 0.883 | locus YOR290C, strain snf2, active compounds read low 1 | locus YOR316C, strain cot1, active compounds read low 1.01 | locus YPL051W, strain arl3, active compounds read low 0.951 | locus YPL078C, strain atp4, active compounds read low 0.93 | locus YPL106C, strain sse1, active compounds read low 1.06 | locus YPL240C, strain hsp82, active compounds read low 1 | locus YPL241C, strain CIN2, active compounds read low 0.973 | locus YPR119W, strain clb2, active compounds read low 1 | locus YPR141C, strain kar3, active compounds read low 0.994 | locus YPR163C, strain tif3, active compounds read low 1.01 | locus YPR167C, strain met16, active compounds read low 1.01 | strain wtn01, active compounds read low 1.04
